Screening data from PubChem.
Compounds with a hit are over-represented: about 17% of the library has one in this group of screens.
HT1080-NT tox: kills 2HG-producing HT-1080-NT fibrosarcoma cells | AID 686970 | Potency, µM (top dose mostly 46.1 µM), most hits filed as cytotoxic | HT-1080-NT fibrosarcoma viability, CellTiter-Glo ATP luminescence, 48 h | 1.6% of 360,000 active;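 further: NT is the 2HG producing partner of a matched IDH1 knockdown line; nearly all actives have a fitted effect of over 55% in size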
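Viability by CellTiter-Glo luminescence after 48 h compound exposure at 37C of HT-1080-NT cells (750/well, RPMI, 5% FBS). % activity scaled between DMSO wells and medium-only wells, then curve-fitted and categorized by curve class.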
TGFb SMAD3 inh: inhibitors of TGF-b signaling | HepG2 CAGA-GFP TGF-b/SMAD3 reporter, GFP fluorescence, 18 h; TGF-beta stimulated, 500 pg/mL final | 1.2% of 410,000 active | AID 588855 | Potency, µM (top dose mostly 46.1 µM), actives largely listed as inhibitors; further: nearly all actives have a fitted effect of over 65% in size
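Read-out: total well GFP (ex488/em500-530) summed from mean per-cell fluorescence. Cells: HEPG2 CAGA-GFP, 1% FBS DMEM, 18 h at 37 degrees C with 500 pg/mL final TGF-beta. Unstimulated wells served as the full-inhibition control; stimulated DMSO wells = 0%.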
HepG2 tox: kills HepG2 cells in TGF-b inhibitor counter-screen | HepG2 CAGA-GFP viability, ATP luminescence, 18 h | Potency, µM (series often up to 46.1 µM), most hits filed as cytotoxic | 0.76% of 410,000 active | AID 588856
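CellTiter-Glo luminescence gave cytotoxicity after 18 hours at 37 degrees C. The cells were HepG2 CAGA-GFP in 1% FBS DMEM, stimulated with 500 pg/mL TGF-beta after compound addition. %Activity was normalised to no-cell wells (complete cell-killing) and DMSO (no toxicity), and curves were fitted and classified.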
TDP1 cell CPT: DT40-hTDP1 cell growth loss with CPT; chicken DT40 Tdp1-/-;hTDP1 cells + 20 nM CPT, ATP luminescence, 48 h; Potency, µM (series often up to 46.2 µM), actives largely listed as inhibitors; 12% of 420,000 active; AID 686979; further: nearly all actives have a fitted effect of over 55% in size
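Chicken DT40 Tdp1-/- cells stably complemented with human TDP1 were seeded at 400 cells/well in medium containing 20 nM camptothecin, exposed to pin-transferred compounds, and grown at 37 °C for at least 48 hr. Viability was read as ATP luminescence.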
DT40 TDP1 no CPT: qHTS for Inhibitors of human tyrosyl-DNA phosphodiesterase 1 (TDP1): qHTS in cells in absence of CPT. AID 686978, 2013. DT40 Tdp1-/- hTDP1 cells, no CPT, ATP luminescence, 48 h. Potency, µM (doses to about 46.2 µM), hits mostly inhibitors. 15% of 420,000 active; further: nearly all actives have a fitted effect of over 55% in size
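Cells were dispensed at 400 per well, compounds added by pin tool, plates incubated ≥48 hr at 37 °C, then CellTiter-Glo added for 30 min at room temperature before luminescence reading. Line: DT40 Tdp1-/- complemented with hTDP1; camptothecin omitted.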
HT1080 IDH1KD tx: kills HT-1080 cells with IDH1 knockdown | HT-1080 IDH1 knockdown viability, ATP luminescence, 48 h | Potency, µM (top dose mostly 46.1 µM), actives largely listed as cytotoxic | 2% of 360,000 active | AID 686971
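Using the IDH1-knockdown HT-1080 line run in the same batch and compound series as the NT line, viability after 48 h at 37 °C was determined by CellTiter-Glo luminescence and expressed as % activity.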
A number is an active result; n = inactive; u = inconclusive; x = no result shown; ! = not confirmed by another sample. The call rests on the fitted dose curve; in most records, active means well fitted curve in the direction sought with a large enough effect; inconclusive means small, poorly fitted or top-dose-only effect, or another doubt; inactive means no such curve, though single readings can be large; an effect the other way counts as inactive or inconclusive.

SMILES | HT1080-NT tox | TGFb SMAD3 inh | HepG2 tox | TDP1 cell CPT | DT40 TDP1 no CPT | HT1080 IDH1KD tx
CCn1cc(C(=O)N(C)c2cc(C)ccc2C)c2cc(OC)c(OC)cc2c1=O | x | n | n | 26µM | 21µM | x
Cc1ccsc1/C=C/c1ccc2ccccc2n1 | n | n | n | u | u | n
Cn1cc(/C=C/c2ccnc3ccccc23)c2ccccc21 | x | u | n | u | 11µM | x
COc1ccc2c(c1)[nH]c1c(N3CCN(Cc4ccc5c(c4)OCO5)CC3)ncnc12 | n | 20µM | n | 2.3µM | 1.6µM | u
COc1ccccc1NC(=O)c1ccccc1NS(=O)(=O)c1cccs1 | n | n | n | n | n | n
COc1cc(C2CC(=O)Nc3cc4c(cc32)OCCO4)cc(OC)c1O (stereo not drawn) | x | u | n | u | 21µM | x
COc1cccc(Nc2ncc3nc(C)c(=O)n(C)c3n2)c1 | x | x | x | u | n | x
CN1CCN(CCCNC(=S)Nc2ccc(F)c(Cl)c2)CC1 | n | n | n | n | n | n
COCC(C)n1c(-c2ccc3c(c2)NC(=O)CO3)csc1=Nc1ccc(OC(F)F)cc1 (stereo not drawn) | 21µM! | u | 13µM! | 5.2µM | 6.5µM | u
Cc1ccc(N2C(=O)C3C(C2=O)C(C(=O)c2ccc(Cl)cc2)N2CCCC32)cc1 (stereo not drawn) | n | n | n | n | n | n
CCN1C[C@@H]2[C@@H]3C(=O)N(C)C(=O)[C@@H]3[C@](CC)(C1=O)N2C(=O)c1ccc(C)cc1 | n | n | n | n | n | n
O=C(Nc1cccc(-c2cccc(F)c2)c1)C1CCN(Cc2ccc(CO)o2)CC1 | u | u | n | u | u | u
CCN1C(=O)[C@H]2[C@@H](c3ccc(-c4ccc(OC)cc4)cc3)N[C@@](CC(C)C)(C(=O)OC)[C@H]2C1=O | n | n | n | u | 23.1µM | n
Cc1cccc(NC(=O)CSCC(=O)N(C)Cc2c(F)cccc2Cl)c1 | n | n | n | u | 13µM | n
COc1ccc(-c2nnc3sc(-c4cccs4)nn23)cc1OC | n | n | n | 10µM | 11µM | n
CC(C)C(=O)Nc1ccc(NC(=O)c2ccc(COc3ccccc3)cc2)cc1 | n | u | n | n | n | n
Cn1c(=O)c2[nH]c(-c3ccccc3Cl)c(O)c2n(C)c1=O | n | n | n | n | n | n
Cc1ccc(CN2CCN(/N=C/C(Br)=C\c3ccccc3)CC2)cc1 | n | u | n | u | 4.1µM | n
O=C(N/N=C/C=C/c1cccc([N+](=O)[O-])c1)c1ccncc1 | n | n | n | u | u | n
COc1ccc2oc(=Nc3cccc(F)c3)c(C(N)=O)cc2c1 | n | n | n | n | u | n
Cc1ccc(-n2nnnc2-c2cnc(-c3cccnc3)nc2C(F)(F)F)cc1 | n | n | n | 18µM | 5.8µM | n
Cc1ccc(S(=O)(=O)NCC2CCC(C(=O)NCCc3ccc(Cl)cc3)CC2)cc1 (stereo not drawn) | x | n | n | n | n | x
C[C@@H](c1ccccc1)N1C[C@H](COCc2ccccc2)Oc2cc(N3CCC[C@H]3C(N)=O)ccc2S1(=O)=O | n | x | x | u | u | n
CCOc1ccc(C(=O)OC(C)C(=O)N2CCN(Cc3ccccc3)CC2)cc1 (stereo not drawn) | n | n | n | 16.4µM | 18.4µM | n
O=C(CCCN1C(=O)/C(=C/c2cccs2)SC1=S)Nc1cccc(O)c1 | u | u | n | 20.6µM | 16.4µM | 16.4µM
SMILES | HT1080-NT tox | TGFb SMAD3 inh | HepG2 tox | TDP1 cell CPT | DT40 TDP1 no CPT | HT1080 IDH1KD tx
COc1ccc(Cl)cc1NC(=O)CSc1nnc(C2CC2)n1N | n | n | n | n | n | n
COC(=O)C1=C(O)/C(=C\c2ccc(CNC(=O)C(=O)Nc3ccc(C)cc3)o2)N=C1C | n | n | n | u | u | n
Brc1ccc(OCCOCCOc2cccc3cccnc23)cc1 | n | u | n | u | 23µM | n
Cc1cccc(N2CCN(C(=O)CCC(=O)N3CCOc4ccc(Cl)cc43)CC2C)c1 (stereo not drawn) | n | n | n | u | u | n
Cc1ccc2[nH]c(=O)c(CN(C(=O)c3cccs3)c3ccccc3)cc2c1 | n | u | n | u | 16µM | n
CN(CC(=O)Nc1ccc(F)c(Cl)c1)S(=O)(=O)c1ccc2c(c1)n(C)c(=O)c(=O)n2C | n | n | n | u | u | n
CCn1c(-c2cccs2)nc2ccccc21 | n | n | n | n | n | n
CCCN1CCC(C(=O)NC(c2ccc(F)cc2)c2ncccc2C)CC1 (stereo not drawn) | n | n | n | u | n | n
COc1ccc(C(=O)NCC(c2cccnc2)N2CCN(c3ccccc3OC)CC2)cc1OC (stereo not drawn) | n | n | n | 21µM | u | n
CCNC(=O)c1ccccc1NC(=O)C1CC(=O)N(C(C)C)C1 (stereo not drawn) | n | n | n | n | n | n
O=C(Nc1ccc2nc(-c3ccco3)c(-c3ccco3)nc2c1)N1CCCC1 | x | u | n | x | x | x
O=C1NC(=S)N/C1=C\c1ccc(N2CCOCC2)cc1 | n | n | n | 16µM | u | n
COc1ccc(NC(=O)c2cccnc2)c(OC)c1 | n | n | n | n | n | n
COc1ccc(NS(=O)(=O)c2cccc(C(=O)NCC(c3ccc(OC)cc3)N3CCCC3)c2)cc1 (stereo not drawn) | u | n | n | 13µM | u | u
CCc1ccccc1NC(=O)CSc1nc2n[nH]c(C)c2c(=N)n1-c1ccc(OC)cc1 | n | u | n | 9.2µM | 8.2µM | n
CCN1CCN(c2ccc(S(=O)(=O)N3CCOCC3)cc2NC(=O)c2cc(Cl)nc3ccccc23)CC1 | n | n | n | u | 16µM | n
CCN1C(=O)[C@H]2[C@@H](c3ccc(-c4ccc(Cl)c(Cl)c4)cc3)N[C@@](CC(C)C)(C(=O)OC)[C@H]2C1=O | n | n | n | 4.11µM | u | n
CCOC(=O)c1c(C)[nH]c(CCC(=O)NCCCN2CCN(c3ccc(F)cc3)CC2)c1C | x | n | n | 21µM | 10µM | x
CCc1ccccc1NC(=O)c1ccc2nc(N3CCOCC3)sc2c1 | n | n | n | n | n | n
COc1ccc(Cl)cc1NC(=O)N1CCN(S(=O)(=O)c2ccc3c(ccn3C)c2)CC1 | x | n | n | x | x | x
O=C(Oc1ccc(Cl)c2cccnc12)N1CCOCC1 | n | n | n | n | n | n
CC1CCN(CCC(=O)Nc2ccc(F)c(F)c2)CC1 | n | n | n | n | n | n
Cn1cccc1C(=O)N1CCC2(CCN(Cc3ccccc3)CC2)CC1 | x | x | x | n | n | x
Nc1ccccc1NC(=O)c1ccccc1 | n | n | n | 20.6µM | 18.4µM | n
CNC(=O)N1c2ccccc2CCc2ccccc21 | n | n | n | n | u | n
COc1ccc(C(CNC(=O)c2cc(S(=O)(=O)NCc3ccccc3)ccc2C)N2CCOCC2)cc1 (stereo not drawn) | n | n | n | n | n | n
